From PubChem
Rows were chosen to be rich in hits. Some 10% of all compounds tested hit in one or more screens of this group.
G9a block = inhibitors of human histone lysine methyltransferase G9a; Q96KQ7; G9a H3K9 monomethylation, AlphaScreen, 2 h; Potency, µM (titrated, usually from 102 µM), without a hit: at the top dose activity, negative = inhibition, hits mostly inhibitors; hit rate 8.8% among 350,000; further: potency means the concentration at half of the fitted maximal effect; on the % scale 0 is the no-effect control and ±100 the full control effect; nearly all actives have a fitted effect of over 75% in size
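G9a (20 nM) was preincubated 15 min with compound, then reacted 2 h at room temperature with 500 nM biotin-H3K9 peptide and 20 µM SAM. Monomethyl-H3K9 detected by AlphaScreen using anti-H3K9me1 antibody.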
JMJD2A Tudor inh = inhibitors of human JMJD2A Tudor domain; O75164; AlphaScreen JMJD2A-Tudor / H3K4me3 peptide binding; Potency, µM (highest dose often 114 µM), for inactives: top-dose activity change, negative = inhibition, actives largely listed as inhibitors; hit rate 4.4% among 390,000; AID 504339; further: potency means the concentration at half of the fitted maximal effect; on the % scale 0 is the no-effect control and ±100 the full control effect; nearly all actives have a fitted effect of over 50% in size
HP1b binding inh = blocks HP1-beta chromodomain binding to methylated histone tails; P83916; AlphaScreen HP1-beta / biotin-H3K9me3 peptide binding; Potency, µM (top dose mostly 114 µM), without a hit: at the top dose activity change, negative = inhibition, most hits filed as inhibitors; hit rate 0.56% among 390,000; AID 540317; further: potency means the concentration at half of the fitted maximal effect; nearly all actives have a fitted effect of over 70% in size
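AlphaScreen: HP1-beta (50 nM) preformed 30 min with biotin-H3(1-18)K9me3 peptide (50 nM) in PBS pH 7.4, 0.01% Tween-20. Compound added for 30 min at RT, then streptavidin donor/nickel chelate acceptor beads (10 ug/mL) for 30 min.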
Six1-Eya2 blk = Six1/Eya2 interaction inhibition | Q15475+O00167 | AlphaScreen GST-Six1/His-Eya2 binding, biochemical; hits give low values | activity change, % (test concentration not listed) | hit rate 0.56% among 360,000 | AID 651725; in the data active means activity change below about -65%; inconclusive means mostly about -30% to -63%; further: on the % scale 0 is the no-effect control and ±100 the full control effect
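Homogeneous AlphaScreen proximity assay pairing GST-Six1 with His-tagged Eya2 (added as 5X mix: 250 nM and 500 nM) in 50 mM Tris pH 8.0, 300 mM NaCl, 1 mM TCEP. Glutathione donor and nickel acceptor beads; 1 h, 37 °C, dark.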
BAZ2B block = BAZ2B (human) inhibition; AlphaScreen BAZ2B-H3K14Ac peptide displacement; Q9UIF8; Potency, µM (doses to about 114 µM), without a hit: at the highest dose activity change, negative = inhibition, usual class: inhibitors; hit rate 4.4% among 360,000; further: potency means the concentration at half of the fitted maximal effect; on the % scale 0 is the no-effect control and ±100 the full control effect; nearly all actives have a fitted effect of over 60% in size
Target sequence (Q9UIF8 whole entry, looked up): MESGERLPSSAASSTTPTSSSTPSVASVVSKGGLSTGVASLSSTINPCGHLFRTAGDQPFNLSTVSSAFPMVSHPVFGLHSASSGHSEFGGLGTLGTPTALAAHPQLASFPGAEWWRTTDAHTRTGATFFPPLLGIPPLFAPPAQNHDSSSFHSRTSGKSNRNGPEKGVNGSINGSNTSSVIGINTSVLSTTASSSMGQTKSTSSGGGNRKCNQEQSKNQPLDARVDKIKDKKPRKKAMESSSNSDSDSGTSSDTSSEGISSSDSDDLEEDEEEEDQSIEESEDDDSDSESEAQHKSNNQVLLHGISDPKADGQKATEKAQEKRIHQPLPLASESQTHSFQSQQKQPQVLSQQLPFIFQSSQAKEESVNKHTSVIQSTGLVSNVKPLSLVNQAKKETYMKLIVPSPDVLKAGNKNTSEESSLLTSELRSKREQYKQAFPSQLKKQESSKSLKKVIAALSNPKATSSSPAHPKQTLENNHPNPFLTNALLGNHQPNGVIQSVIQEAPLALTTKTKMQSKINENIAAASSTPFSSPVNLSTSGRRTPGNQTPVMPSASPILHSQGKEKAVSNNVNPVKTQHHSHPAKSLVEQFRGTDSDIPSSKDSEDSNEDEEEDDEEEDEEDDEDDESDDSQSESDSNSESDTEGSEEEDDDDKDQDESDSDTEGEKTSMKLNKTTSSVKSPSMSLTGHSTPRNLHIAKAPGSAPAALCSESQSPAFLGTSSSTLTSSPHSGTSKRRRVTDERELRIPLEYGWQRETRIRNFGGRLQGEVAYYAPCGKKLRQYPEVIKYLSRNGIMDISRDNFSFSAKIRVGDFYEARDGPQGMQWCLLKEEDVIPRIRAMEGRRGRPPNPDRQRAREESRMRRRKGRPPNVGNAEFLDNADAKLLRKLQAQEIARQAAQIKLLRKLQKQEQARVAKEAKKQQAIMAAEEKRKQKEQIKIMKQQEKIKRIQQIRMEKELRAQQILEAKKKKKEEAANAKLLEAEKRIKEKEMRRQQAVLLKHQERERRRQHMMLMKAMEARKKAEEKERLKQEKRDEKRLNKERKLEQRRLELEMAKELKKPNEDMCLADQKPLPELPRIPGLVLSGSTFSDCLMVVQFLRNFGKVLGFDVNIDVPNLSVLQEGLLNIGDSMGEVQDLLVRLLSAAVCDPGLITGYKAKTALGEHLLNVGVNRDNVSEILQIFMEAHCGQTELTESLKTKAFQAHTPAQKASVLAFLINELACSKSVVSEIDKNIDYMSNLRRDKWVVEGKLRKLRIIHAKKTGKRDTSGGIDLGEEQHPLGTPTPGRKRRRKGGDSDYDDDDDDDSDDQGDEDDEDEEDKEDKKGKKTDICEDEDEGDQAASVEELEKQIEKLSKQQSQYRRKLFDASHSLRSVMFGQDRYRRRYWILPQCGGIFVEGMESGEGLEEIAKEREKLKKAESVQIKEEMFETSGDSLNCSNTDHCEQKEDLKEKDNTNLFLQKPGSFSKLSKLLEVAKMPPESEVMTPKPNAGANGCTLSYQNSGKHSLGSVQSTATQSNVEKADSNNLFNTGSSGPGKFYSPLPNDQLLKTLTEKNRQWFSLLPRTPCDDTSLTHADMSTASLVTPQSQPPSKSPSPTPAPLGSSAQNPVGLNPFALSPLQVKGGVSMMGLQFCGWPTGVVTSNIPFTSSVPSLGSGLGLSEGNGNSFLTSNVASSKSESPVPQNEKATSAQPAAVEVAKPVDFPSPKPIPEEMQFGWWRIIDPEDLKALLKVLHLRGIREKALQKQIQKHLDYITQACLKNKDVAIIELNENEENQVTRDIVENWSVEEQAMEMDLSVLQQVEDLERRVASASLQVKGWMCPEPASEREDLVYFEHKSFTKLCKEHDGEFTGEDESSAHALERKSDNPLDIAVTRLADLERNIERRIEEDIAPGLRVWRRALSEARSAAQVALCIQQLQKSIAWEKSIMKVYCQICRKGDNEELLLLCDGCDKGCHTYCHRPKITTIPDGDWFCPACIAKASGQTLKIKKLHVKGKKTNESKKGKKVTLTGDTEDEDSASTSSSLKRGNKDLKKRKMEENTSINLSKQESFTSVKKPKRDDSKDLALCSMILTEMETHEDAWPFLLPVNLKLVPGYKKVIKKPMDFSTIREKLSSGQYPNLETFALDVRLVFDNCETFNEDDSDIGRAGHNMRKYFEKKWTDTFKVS
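Inhibition is scored as reduced AlphaScreen emission. The BAZ2B/b-H3(5-23)K14Ac complex (50 nM each) in PBS pH 7.4, 0.01% Tween-20 meets compound (up to 110 uM) for 30 min at RT before bead addition.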
CtBP-E1A inh = inhibitors of CtBP/E1A interaction | AlphaScreen GST-E1A/His-CtBP binding, 1536-well; hits give low values | activity change, % (no concentration beside the values) | hit rate 0.49% among 340,000 | AID 651724; in the data active means activity change below about -65%; inconclusive means mostly about -30% to -63%; further: on the % scale 0 is the no-effect control and ±100 the full control effect
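GST-E1A and His-tagged CtBP (125 nM each as 5X stock) were preincubated with pin-transferred compound for 2 h at 37 °C in the dark, then glutathione donor and nickel acceptor beads were added for 1 h before AlphaScreen reading.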
* marks the source's active call; other numbers are inactive results; ? = inconclusive; / = not tested or not shown; ! = a repeat was not active; [ ] = remark or other dose. Unless noted, the call rests on the fitted dose curve; in most records, active means well fitted inhibition curve with a large enough effect; inconclusive means small, poorly fitted or top-dose-only effect; inactive means no such curve, though single readings can be large or run the other way.

SMILES	G9a block	JMJD2A Tudor inh	HP1b binding inh	Six1-Eya2 blk	BAZ2B block	CtBP-E1A inh
O=C(Oc1ccc(C(=S)N2CCOCC2)cc1)c1ccccc1F	25µM*	-10%	-2%	-21	-26%	/
CCOC(=O)c1cc(CC)sc1N1C(=O)CC(Sc2ncccc2C(=O)O)C1=O (stereo not drawn)	25µM*	-6%	54%	0	-22%	7
Cn1c(=O)c2c(nc(CN3CCN(Cc4ccccc4)CC3)n2Cc2cccc(Cl)c2)n(C)c1=O	40µM*	-29%	22%	1	-39%	-13
COc1ncc2nc(-c3ccc(F)cc3)c(=O)n(CCC#N)c2n1	2%[12.7 µM]	/	/	/	/	/
O=[N+]([O-])c1ccccc1/C=N/N1CCN(c2ccncc2S(=O)(=O)N2CCCCC2)CC1	?	35µM*	?	?	32µM*	?
COc1ccc(NC(=S)c2ccc3ccccc3n2)cc1	7.9µM*	40µM*	10µM*	?	11µM*	?
CC(C)c1nnc(N2C(=O)C(O)=C(C(=O)c3cccs3)C2c2ccccc2)s1 (stereo not drawn)	25µM*	-28%	8%	7	79µM*	2
Cc1cccc(NC(=O)CN2C(=O)N/C(=C/c3ccc(-c4cccc(C(=O)O)c4C)o3)C2=O)c1	?	-1%	34%	-5	?	-16
CN1N=C2c3ccccc3CCCC2C1c1ccc(F)cc1 (stereo not drawn)	79µM*	-17%	22%	17	-20%	14
Cc1ccc(C(=O)COC(=O)c2cc(-c3ccc(Cl)cc3)nc3ccccc23)cc1	25%[59 µM]	12%	56%	/	16%	/
Cc1ccccc1NC(=O)CN1CCCC1	/	/	/	1	/	-2
Cc1ccn2c(Nc3ccc4c(c3)OCO4)c(-c3ccc(N(C)C)cc3)nc2c1	2µM*	?	-3%	/	/	/
CN(C)CCn1c2c(c(SCC(=O)Nc3cccc4ccccc34)nc1=O)CCCC2	45µM*	-15%	15%	-20	-5%	-3
Cc1nc(C)c(-c2csc(Nc3ccc(S(N)(=O)=O)cc3)n2)s1	?	-15%	35%	-15	-16%	0
CN1C2C=C3C(C#N)=C(N)C(C#N)(C#N)[C@H](c4c(F)cccc4F)[C@H]3C1CC2 (stereo partly drawn)	50µM*	-22%	30%	-22	?	8
CCN(CC)CCN(C(=O)c1ccc(S(=O)(=O)N(C)C2CCCCC2)cc1)c1nc2ccc(OC)cc2s1	?	?	30%	-2	-38%	-1
Cc1ccc(NC(=O)N/C=C/c2ccco2)c(C)c1	?	?	2%	3	-35%	8
CN(C)/C=C/c1oc2ccc(O)cc2c1[N+](=O)[O-]	50µM*	-22%[57.1 µM]	-20%	-27	25µM*	12
Cc1cc(C)cc(-n2ccnc2SCC(=O)Nc2cccc3ccccc23)c1	13µM*	22µM*	?	/	7.1µM*	/
Cc1cccc(NS(=O)(=O)c2ccc(Br)s2)n1	?	-11%	25%	6	-8%	8
O=C(NCCCN1CCc2ccccc2C1)Nc1ccc(Cl)cc1	71µM*	-28%	14%	12	0%	-1
COc1ccccc1NC(=O)c1c(NC(=O)CCC(=O)O)sc2c1CCCCC2	-48%	-18%	21%	-1	-16%	-10
CS(=O)(=O)Nc1ccc(-c2n[nH]c(=S)n2-c2ccccc2)cc1	0.5µM*	5.6µM*	26%	1	-7%	0
Nc1nnc(-c2ccccc2Cl)s1	22µM*	8%	-19%	-6	2%	0
COc1ccc(-c2ncccc2O)cc1	1%	-4%	13%	5	-1%	-5
SMILES	G9a block	JMJD2A Tudor inh	HP1b binding inh	Six1-Eya2 blk	BAZ2B block	CtBP-E1A inh
Cc1cc(C)c(/C=C/c2onc(C)c2S(=O)(=O)N2CCC(C(=O)N3CCN(c4ccccc4)CC3)CC2)c(C)c1	-32%[59 µM]	22µM*	5%[57 µM]	/	-17%	/
Cc1ccc(-c2cn3nc(N4CCCC(C(=O)Nc5ccc(F)cc5)C4)sc3n2)cc1 (stereo not drawn)	-9%[59 µM]	-26%	6%	/	-16%	/
O=C1C(=O)N(CCN2CCOCC2)C(c2cccnc2)/C1=C(/O)c1ccc(Cl)cc1 (stereo not drawn)	50µM*	-14%	35%	6	-20%	5
Cc1cccc(-n2c(-c3ccncc3)n[nH]c2=S)c1	1.3µM*	28µM*	4%	-16	3%	-1
Cc1cc(Oc2ccc(Cl)cc2)nc(-c2ccccn2)n1	18µM*	-19%	15%	4	-2%	2
CCc1ccc(CN(Cc2cccnc2)C(=O)/C=C/c2ccc(OC)cc2)cc1	50µM*	-28%	0%	-3	-24%	0
Cc1cc(C)nc(Nc2ncc(O)n2-c2ccccc2)n1	107%[59 µM]	56µM*	15%	4	-37%	17
COc1cc(NC(=O)C(CC(C)C)NS(=O)(=O)c2ccc3c(c2)CCCC(=O)N3)cc(OC)c1 (stereo not drawn)	7%[59 µM]	-14%	16%	/	-3%	/
Cc1cc2ccccn2c1C(=O)c1ccncc1	-45%	-15%	17%	0	5%	9
CCCCc1ccc(NC(=O)c2cc3c(=O)n4ccccc4nc3s2)cc1	-5%[59 µM]	-11%	31%	/	2%	/
COC(=O)c1nnn(-c2cccc(C)c2)c1N	4%[59 µM]	0%	35%	/	-16%	/
COc1ccc(C2=CC(c3ccc(OC)c(OC)c3)n3nnnc3N2)c(OC)c1 (stereo not drawn)	50µM*	?	69%	22	-28%	22
CCN(CCCNC(=O)CSc1cc(=O)n(C)c2cc(Cl)ccc12)c1ccccc1	?	?	11%	/	/	/
COCCCNC(=O)c1sc2nc(C)c(C(=O)Nc3ccc(C)cc3C)c(-c3ccc(Cl)cc3)c2c1N	-2%[59 µM]	-12%	74%	/	16%	/
CCCCN(CC)C(=O)CCNS(=O)(=O)c1ccc2c(c1)c(=O)n(C)c(=O)n2C	-4%[59 µM]	-8%	39%	/	-5%	/
CC(=O)Nc1ccc(S(=O)(=O)Nc2nc3ccc([N+](=O)[O-])cc3s2)cc1	45µM*	-5%[11.4 µM]	30%	-5	15%	/
COc1ccc2nc(NN=C(C)c3ccccn3)cc(C)c2c1	/	45µM*	?	-89*	/	?
CCc1cc(C(=O)Nc2nc(-c3ccccn3)cs2)sc1C	-8%[12.7 µM]	?	28%	?	71µM*	-67*
COc1cc(OC)c(NC(=O)COCc2cc(-c3cccs3)on2)cc1Cl	-8%[59 µM]	-14%	10%	/	4%	/
O=C(NNc1ccccc1)Nc1cc(Cl)ccc1Cl	/	?	50µM*	-7	/	-4
